Test in all cases: PBM; 200 nM protein, PBS
Holding throughout (conditions): dsDNA, one strand shown

Assay [1] concerns the target HOXB9 (Homo sapiens, UniProt P17482 171-250, T197M).
The target of assay [2] is HOXC9 (Homo sapiens, UniProt P31274 178-260, K195R).
A further assay has as its target T1, VENTX (Homo sapiens, UniProt O95231 78-163).
T1 sequence: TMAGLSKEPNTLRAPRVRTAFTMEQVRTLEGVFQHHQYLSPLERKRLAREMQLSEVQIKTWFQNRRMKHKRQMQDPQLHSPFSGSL

Assay [3] deals with HOXA7 (Homo sapiens, UniProt P31268 116-202).
Assay [4] addresses HOXC10 (Homo sapiens, UniProt Q9NYD6 254-340).
The target in assay [5] is HOXB6 (Homo sapiens, UniProt P17509 132-218, K202E).
Assay [6] concerns the target HOXB9 (Homo sapiens, UniProt P17482 171-250).
Assay [7] has as its target HOXC9 (Homo sapiens, UniProt P31274 178-260).
Assay [8] deals with HOXD13 (Homo sapiens, UniProt P35453 263-343, T313R).
The target of assay [9] is HOXC9 (Homo sapiens, UniProt P31274 178-260, R193K).
In assay [10] the target is HOXD13 (Homo sapiens, UniProt P35453 263-343).
The target of assay [11] is HOXC10 (Homo sapiens, UniProt Q9NYD6 254-340, K271E).
Assay [12] concerns the target HOXD13 (Homo sapiens, UniProt P35453 263-343, T313A).
The target of assay [13] is HOXB9 (Homo sapiens, UniProt P17482 171-250, R186Q).
Assay [14] has as its target HOXC9 (Homo sapiens, UniProt P31274 178-260, R222W).
The target in assay [15] is HOXA7 (Homo sapiens, UniProt P31268 116-202, W177C).
In assay [16] the target is HOXB6 (Homo sapiens, UniProt P17509 132-218).

Data on 13 sequences can be found in paper PMC11006913.

Sequence of HOXB9 (Homo sapiens, UniProt P17482 171-250, T197M) (P17482 171-250 T197M): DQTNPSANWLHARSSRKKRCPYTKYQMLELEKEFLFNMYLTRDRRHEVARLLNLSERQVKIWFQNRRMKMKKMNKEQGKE
Sequence of HOXA7 (Homo sapiens, UniProt P31268 116-202) (P31268 116-202): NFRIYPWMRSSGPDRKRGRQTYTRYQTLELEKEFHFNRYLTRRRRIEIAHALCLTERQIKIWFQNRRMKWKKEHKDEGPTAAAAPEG
Sequence of HOXC10 (Homo sapiens, UniProt Q9NYD6 254-340) (Q9NYD6 254-340): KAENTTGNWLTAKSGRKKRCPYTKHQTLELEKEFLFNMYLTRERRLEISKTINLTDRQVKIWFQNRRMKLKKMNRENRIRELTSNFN
Sequence of HOXC9 (Homo sapiens, UniProt P31274 178-260, R193K) (P31274 178-260 R193K): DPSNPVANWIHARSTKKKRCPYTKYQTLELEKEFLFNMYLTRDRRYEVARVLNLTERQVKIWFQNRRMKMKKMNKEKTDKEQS
Sequence of HOXB6 (Homo sapiens, UniProt P17509 132-218) (P17509 132-218): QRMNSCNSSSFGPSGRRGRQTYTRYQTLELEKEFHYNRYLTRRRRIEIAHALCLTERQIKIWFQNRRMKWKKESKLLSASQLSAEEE
Sequence of HOXC9 (Homo sapiens, UniProt P31274 178-260, K195R) (P31274 178-260 K195R): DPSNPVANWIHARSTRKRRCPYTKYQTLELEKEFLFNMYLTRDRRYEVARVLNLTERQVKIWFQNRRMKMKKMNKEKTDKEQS
Sequence of HOXD13 (Homo sapiens, UniProt P35453 263-343, T313A) (P35453 263-343 T313A): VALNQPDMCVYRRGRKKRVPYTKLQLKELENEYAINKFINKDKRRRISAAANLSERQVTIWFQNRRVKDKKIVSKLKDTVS
Sequence of HOXC9 (Homo sapiens, UniProt P31274 178-260, R222W) (P31274 178-260 R222W): as the sequence (P31274 178-260 R193K) above, with K16R, R45W counted along it
Sequence of HOXB6 (Homo sapiens, UniProt P17509 132-218, K202E) (P17509 132-218 K202E): as the sequence (P17509 132-218) above, with K71E counted along it
Sequence of HOXD13 (Homo sapiens, UniProt P35453 263-343, T313R) (P35453 263-343 T313R): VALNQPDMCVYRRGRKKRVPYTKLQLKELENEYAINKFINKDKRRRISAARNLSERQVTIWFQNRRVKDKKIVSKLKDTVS
Sequence of HOXC9 (Homo sapiens, UniProt P31274 178-260) (P31274 178-260): as the sequence (P31274 178-260 R193K) above, with K16R counted along it
Sequence of HOXC10 (Homo sapiens, UniProt Q9NYD6 254-340, K271E) (Q9NYD6 254-340 K271E): as the sequence (Q9NYD6 254-340) above, with K18E counted along it
Sequence of HOXD13 (Homo sapiens, UniProt P35453 263-343) (P35453 263-343): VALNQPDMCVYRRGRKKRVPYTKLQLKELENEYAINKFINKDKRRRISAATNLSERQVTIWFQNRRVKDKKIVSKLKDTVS
Sequence of HOXA7 (Homo sapiens, UniProt P31268 116-202, W177C) (P31268 116-202 W177C): as the sequence (P31268 116-202) above, with W62C counted along it
Sequence of HOXB9 (Homo sapiens, UniProt P17482 171-250, R186Q) (P17482 171-250 R186Q): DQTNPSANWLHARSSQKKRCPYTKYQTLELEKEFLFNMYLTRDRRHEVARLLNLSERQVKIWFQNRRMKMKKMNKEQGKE
Sequence of HOXB9 (Homo sapiens, UniProt P17482 171-250) (P17482 171-250): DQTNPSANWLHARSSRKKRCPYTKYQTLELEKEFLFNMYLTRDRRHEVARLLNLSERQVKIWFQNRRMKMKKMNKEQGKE

For CCCATTAA, the binding signal is 10.1 upbm affinity estimate (log intensity, higher = more binding, comparable within an allelic series) with HOXB9 [1]; 12.9 upbm affinity estimate (log intensity, higher = more binding, comparable within an allelic series) in the assay with HOXC9 [2]; 13.1 upbm affinity estimate (log intensity, higher = more binding, comparable within an allelic series) with VENTX; 11.8 upbm affinity estimate (log intensity, higher = more binding, comparable within an allelic series) with HOXA7 [3]; 12.2 upbm affinity estimate (log intensity, higher = more binding, comparable within an allelic series) in the assay with HOXC10 [4]; 9.99 upbm affinity estimate (log intensity, higher = more binding, comparable within an allelic series) with HOXB6 [5]. Besides, the binding signal with HOXB9 [6] is 12.2 upbm affinity estimate (log intensity, higher = more binding, comparable within an allelic series); in the assay with HOXC9 [7] it was 12.9 upbm affinity estimate (log intensity, higher = more binding, comparable within an allelic series); with HOXD13 [8], 10.6 upbm affinity estimate (log intensity, higher = more binding, comparable within an allelic series); with HOXC9 [9], 12.9 upbm affinity estimate (log intensity, higher = more binding, comparable within an allelic series); in the assay with HOXD13 [10], 11.8 upbm affinity estimate (log intensity, higher = more binding, comparable within an allelic series); in the assay with HOXC10 [11] it was 12.2 upbm affinity estimate (log intensity, higher = more binding, comparable within an allelic series). Besides, the binding signal is 11.5 upbm affinity estimate (log intensity, higher = more binding, comparable within an allelic series) in the assay with HOXD13 [12]; 12 upbm affinity estimate (log intensity, higher = more binding, comparable within an allelic series) with HOXB9 [13]; 10.9 upbm affinity estimate (log intensity, higher = more binding, comparable within an allelic series) with HOXC9 [14]; 8.83 upbm affinity estimate (log intensity, higher = more binding, comparable within an allelic series) with HOXA7 [15]; 12.3 upbm affinity estimate (log intensity, higher = more binding, comparable within an allelic series) with HOXB6 [16].
On to CGCCGCCG, for which the binding signal is 8.3 upbm affinity estimate (log intensity, higher = more binding, comparable within an allelic series) with VENTX; 8.5 upbm affinity estimate (log intensity, higher = more binding, comparable within an allelic series) with HOXA7 [3]; 10 upbm affinity estimate (log intensity, higher = more binding, comparable within an allelic series) in the assay with HOXC10 [4]; 9.36 upbm affinity estimate (log intensity, higher = more binding, comparable within an allelic series) with HOXD13 [8]; 9.39 upbm affinity estimate (log intensity, higher = more binding, comparable within an allelic series) with HOXD13 [10]; 10 upbm affinity estimate (log intensity, higher = more binding, comparable within an allelic series) with HOXC10 [11]. Besides, the binding signal was 9.5 upbm affinity estimate (log intensity, higher = more binding, comparable within an allelic series) in the assay with HOXD13 [12] and 8.25 upbm affinity estimate (log intensity, higher = more binding, comparable within an allelic series) in the assay with HOXA7 [15].
With GGTCATTA, the binding signal with HOXB9 [1] was 10 upbm affinity estimate (log intensity, higher = more binding, comparable within an allelic series); in the assay with VENTX, 12.4 upbm affinity estimate (log intensity, higher = more binding, comparable within an allelic series); with HOXA7 [3], 11.8 upbm affinity estimate (log intensity, higher = more binding, comparable within an allelic series); in the assay with HOXB6 [5] it was 9.99 upbm affinity estimate (log intensity, higher = more binding, comparable within an allelic series); in the assay with HOXC10 [11] it was 12 upbm affinity estimate (log intensity, higher = more binding, comparable within an allelic series); with HOXA7 [15] it was 8.85 upbm affinity estimate (log intensity, higher = more binding, comparable within an allelic series). Besides, in the assay with HOXB6 [16], the binding signal was 12.1 upbm affinity estimate (log intensity, higher = more binding, comparable within an allelic series).
Turning to CTTAATGA, the binding signal with HOXA7 [3] is 11.3 upbm affinity estimate (log intensity, higher = more binding, comparable within an allelic series); with HOXB6 [5], 9.94 upbm affinity estimate (log intensity, higher = more binding, comparable within an allelic series); in the assay with HOXA7 [15], 8.84 upbm affinity estimate (log intensity, higher = more binding, comparable within an allelic series); with HOXB6 [16], 11.6 upbm affinity estimate (log intensity, higher = more binding, comparable within an allelic series).
Take CTAATGAG: the binding signal with VENTX is 12.6 upbm affinity estimate (log intensity, higher = more binding, comparable within an allelic series).
As to ATCATTAA, the binding signal in the assay with HOXB9 [1] is 10.3 upbm affinity estimate (log intensity, higher = more binding, comparable within an allelic series); with HOXC9 [2] it was 12.8 upbm affinity estimate (log intensity, higher = more binding, comparable within an allelic series); with HOXA7 [3], 11.7 upbm affinity estimate (log intensity, higher = more binding, comparable within an allelic series); in the assay with HOXC10 [4], 12.4 upbm affinity estimate (log intensity, higher = more binding, comparable within an allelic series); in the assay with HOXB6 [5], 10.2 upbm affinity estimate (log intensity, higher = more binding, comparable within an allelic series); with HOXB9 [6], 12.1 upbm affinity estimate (log intensity, higher = more binding, comparable within an allelic series). Also, the binding signal with HOXC9 [7] is 12.8 upbm affinity estimate (log intensity, higher = more binding, comparable within an allelic series); with HOXD13 [8], 10.7 upbm affinity estimate (log intensity, higher = more binding, comparable within an allelic series); with HOXC9 [9] it was 12.8 upbm affinity estimate (log intensity, higher = more binding, comparable within an allelic series); with HOXD13 [10], 11.8 upbm affinity estimate (log intensity, higher = more binding, comparable within an allelic series); with HOXC10 [11], 12.3 upbm affinity estimate (log intensity, higher = more binding, comparable within an allelic series); with HOXD13 [12] it was 11.7 upbm affinity estimate (log intensity, higher = more binding, comparable within an allelic series). Also, the binding signal was 11.8 upbm affinity estimate (log intensity, higher = more binding, comparable within an allelic series) with HOXB9 [13]; 11.1 upbm affinity estimate (log intensity, higher = more binding, comparable within an allelic series) in the assay with HOXC9 [14]; 8.9 upbm affinity estimate (log intensity, higher = more binding, comparable within an allelic series) in the assay with HOXA7 [15]; 12 upbm affinity estimate (log intensity, higher = more binding, comparable within an allelic series) with HOXB6 [16].
AGTCATTA: the binding signal with HOXA7 [3] is 11.5 upbm affinity estimate (log intensity, higher = more binding, comparable within an allelic series); with HOXB6 [5] it was 9.89 upbm affinity estimate (log intensity, higher = more binding, comparable within an allelic series); with HOXA7 [15], 8.85 upbm affinity estimate (log intensity, higher = more binding, comparable within an allelic series); with HOXB6 [16], 11.7 upbm affinity estimate (log intensity, higher = more binding, comparable within an allelic series).
Turning to CCATTAAG, the binding signal is 12.3 upbm affinity estimate (log intensity, higher = more binding, comparable within an allelic series) in the assay with VENTX; 11.6 upbm affinity estimate (log intensity, higher = more binding, comparable within an allelic series) in the assay with HOXA7 [3]; 9.89 upbm affinity estimate (log intensity, higher = more binding, comparable within an allelic series) in the assay with HOXB6 [5]; 8.82 upbm affinity estimate (log intensity, higher = more binding, comparable within an allelic series) in the assay with HOXA7 [15]; 12 upbm affinity estimate (log intensity, higher = more binding, comparable within an allelic series) in the assay with HOXB6 [16].
As to ACTAATGG, the binding signal in the assay with VENTX is 12.8 upbm affinity estimate (log intensity, higher = more binding, comparable within an allelic series).
For ATCGATTA, in the assay with VENTX, the binding signal is 12.6 upbm affinity estimate (log intensity, higher = more binding, comparable within an allelic series).
Turning to GTTAATGA, the binding signal with VENTX was 12.6 upbm affinity estimate (log intensity, higher = more binding, comparable within an allelic series); in the assay with HOXA7 [3], 11.3 upbm affinity estimate (log intensity, higher = more binding, comparable within an allelic series); with HOXB6 [5], 9.94 upbm affinity estimate (log intensity, higher = more binding, comparable within an allelic series); with HOXC10 [11], 11.9 upbm affinity estimate (log intensity, higher = more binding, comparable within an allelic series); with HOXA7 [15], 8.79 upbm affinity estimate (log intensity, higher = more binding, comparable within an allelic series); with HOXB6 [16], 11.8 upbm affinity estimate (log intensity, higher = more binding, comparable within an allelic series).
Turning to ATTATTAA, the binding signal is 10 upbm affinity estimate (log intensity, higher = more binding, comparable within an allelic series) with HOXB9 [1] and 10.1 upbm affinity estimate (log intensity, higher = more binding, comparable within an allelic series) with HOXB6 [5].
Turning to CGCCGAAG, the binding signal in the assay with HOXC9 [2] was 9.52 upbm affinity estimate (log intensity, higher = more binding, comparable within an allelic series); in the assay with HOXB6 [5], 9.07 upbm affinity estimate (log intensity, higher = more binding, comparable within an allelic series); in the assay with HOXC9 [7] it was 9.6 upbm affinity estimate (log intensity, higher = more binding, comparable within an allelic series); in the assay with HOXC9 [9] it was 9.42 upbm affinity estimate (log intensity, higher = more binding, comparable within an allelic series); in the assay with HOXC9 [14], 9.77 upbm affinity estimate (log intensity, higher = more binding, comparable within an allelic series); in the assay with HOXB6 [16] it was 9.15 upbm affinity estimate (log intensity, higher = more binding, comparable within an allelic series).
